PubChem BioAssay AID743262 (National Center for Advancing Translational Sciences (NCATS), 2014)
Hit rate of the full screen: of about 1,300 compounds, about 25 (2%) were called active. A call without a number means that no potency is given here. Not shown: some 9% with an inconclusive outcome. The sample holds actives, similar compounds and a random draw of the others, so the mix is not that of the screen. The call rests on the fitted dose curve; in most records, active means well fitted activation curve with a large enough effect; inconclusive means small, poorly fitted or top-dose-only effect; inactive means flat fitted curve, though single readings scatter.

Molecular target: Glucagon-like peptide 1 receptor (Homo sapiens) (UniProt P43220)
Sequence (P43220 whole entry, looked up): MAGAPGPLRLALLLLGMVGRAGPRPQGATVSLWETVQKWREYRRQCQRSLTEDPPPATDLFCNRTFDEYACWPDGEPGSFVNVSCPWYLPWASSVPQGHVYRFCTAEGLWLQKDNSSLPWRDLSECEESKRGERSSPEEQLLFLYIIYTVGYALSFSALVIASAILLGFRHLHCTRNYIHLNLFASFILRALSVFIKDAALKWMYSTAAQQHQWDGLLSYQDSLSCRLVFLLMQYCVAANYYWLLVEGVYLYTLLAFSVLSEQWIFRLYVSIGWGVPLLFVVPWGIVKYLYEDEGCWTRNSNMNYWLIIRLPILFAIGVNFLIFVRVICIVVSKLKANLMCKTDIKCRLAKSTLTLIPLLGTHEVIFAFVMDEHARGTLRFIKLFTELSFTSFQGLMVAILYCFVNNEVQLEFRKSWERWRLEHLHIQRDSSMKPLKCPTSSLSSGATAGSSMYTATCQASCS
Test: qHTS of GLP-1 Receptor Agonists: Hit Validation
Conditions: HEK293 GLP-1R, cAMP-response luciferase, 4-6 h; series mostly up to 46.1 µM
Description: The overall goal of this project was to develop a novel assay for discovering small molecule ligands for class B1 G protein-coupled receptors (GPCRs). Very few agonists (or inverse agonists) with generally weak activity for this entire group of physiologically important receptors are known to date. To establish proof-of-principle that this critical bottleneck can be overcome with a suitable screening approach, our studies focused on the class B1 receptor for glucagon-like peptide-1 (GLP-1R), a potential therapeutic target for diabetes and neurodegenerative disease. The assay was developed in a "mix and measure" format using a cell-based functional readout. Toward this goal, stably transfected HEK293 cell clones were established that co-express (i) a cAMP-responsive luciferase reporter gene, and (ii) GLP-1Rs that upon ligand interaction either stimulate (agonists) or inhibit (inverse agonists) luciferase activity. In different cell lines to be used for screening, expressed GLP-1Rs are specifically optimized for high sensitivity detection of either weak agonists (hypersensitive receptor) or inverse agonists (constitutively active receptor mutant). In addition, control cell lines were developed that express either the cAMP-responsive reporter gene without recombinant GLP-1Rs (enabling initial exclusion of GLP-1R independent effects of candidate probes), or the reporter gene together with wild type GLP-1Rs (for confirmation of probe activity at this receptor), or the reporter gene in combination with the constitutively active orphan receptor GPR119 (enabling initial exclusion of GLP-1R independent inhibitory effects of candidate inverse agonists). To that end, this assay was optimized for 1536-well format and screened against the MLSMR. NIH Molecular Libraries Probe Production Network [MLPCN] NIH Chemical Genomics Center [NCGC] Grant: NS064851 PI Name: Martin Beinborn, Tufts Medical Center
In a white solid 1536-well plate, 6 uL of cells are dispensed in DMEM without phenol red, 10% Nu serum, and 1% pen-strep medium. The plates are then incubated for 12 hours at 37 deg C at 5% CO2 before 23 nL of compounds are added. After a 4-6 hr incubation at37 deg C and 5% CO2, 3 uL of detection reagent are added and after a 12 min incubation at RT, a luminescent read is obtained on the ViewLux.
Potency means the concentration at half of the fitted maximal effect.

Compound	Potency
Cc1cc(C)n(-c2nnc3n2N=C(c2c[nH]c4ccccc24)CS3)n1	inactive
Cc1nc(N2CCOCC2)c2cc(-c3ccccc3)sc2n1	8.2 µM (active)
COc1ccc(-c2cnc3c(NC=O)cc(-c4ccccc4OC)cn23)cc1OC	8.2 µM (active)
CCOC(=O)c1c(C)[nH]c(C)c1C(=O)COC(=O)c1sccc1C	inactive
COc1ccc(CCN(C)C(=O)CCc2nnc(-c3ccccc3)o2)cc1OC	inactive
CCN(CC)S(=O)(=O)c1cc(NC(=O)c2ccccc2OCc2c(C)noc2C)ccc1C	inactive
Nc1nnc(-c2cn(-c3ccccc3)nc2-c2ccccc2)o1	5.17 µM (active)
COc1ccc(Cc2noc(-c3ccc(OC)c(OC)c3)n2)cc1OC	inactive
CCc1nc(SCCO)c2oc3ccccc3c2n1	inactive
OC(CNCc1cccc(Br)c1)c1ccccc1 (stereo unspecified)	inactive
COc1ccc(C2=Nn3c(nnc3-c3ccccn3)SC2)cc1OC	inactive
COc1cccc(C2CC(=O)Nc3cc(OC)c(OC)c(OC)c32)c1OC (stereo unspecified)	inactive
CCC(C)Nc1nc(N)c([N+](=O)[O-])c(Nc2ccccc2OC)n1 (stereo unspecified)	inactive
COc1ccc(-c2nnc(OCc3nc4ccccc4n3C)c3ccccc23)cc1	inactive
CCn1nc(NC(=O)c2ccco2)c2cc3cc(C)ccc3nc21	inactive
COc1ccc(-c2cc(C3CC3)nc(N)c2C#N)cc1	inactive
COc1ccc(C)cc1N(C(=O)c1snc(C(N)=O)c1N)C(C(=O)NC1CCCCC1)c1ccc(C)o1 (stereo unspecified)	inactive
COc1ccc(C2CC(c3ccc(OC)c(OC)c3)=NN2C(=O)c2ccccc2)cc1 (stereo unspecified)	inactive
COc1ccc(-c2cc(NC=O)c3ncc(-c4ccc(OC)c(OC)c4)n3c2)cc1	18.4 µM (active)
CC1(c2ccccc2)NC(=O)N(CC(=O)NNC(=O)c2ccccc2F)C1=O (stereo unspecified)	inactive
O=C(NCc1cccs1)c1cccc2c(-c3cccnc3)coc12	9.2 µM (active)
OC(c1ccccc1)c1nc(-c2csc3ccccc23)cs1 (stereo unspecified)	7.31 µM (active)
CC(OC(=O)c1ccc2ncsc2c1)C(=O)NC1CCCCC1C (stereo unspecified)	inactive
NS(=O)(=O)c1cccc(NC(=O)Nc2ccccc2)c1	inactive

Compound	Potency
CCOC(=O)c1c(C)c(C(=O)N2CCCCCC2)c(C)n1C	inactive
CCOC(=O)c1c(C)[nH]c2cc(Br)c(O)cc12	inactive
OC1CCCN(c2c3c(nc4cc(-c5cccc(F)c5)nn24)CCCC3)C1 (stereo unspecified)	inactive
ClCCn1cnc2c(SCc3ccccc3)ncnc21	inactive
COc1cccc(/C=C/C(=O)Nc2ccc(N3CCOCC3)cc2)c1OC	inactive
CCN(CC)CC(=O)Nc1scc2c1c(=O)oc1ccccc12	8.2 µM (active)
Cc1ccnc(NC(=O)C23CC4CC(CC(C4)C2)C3)c1	inactive
C=CCn1c2ccccc2c(=O)c2cc(C#CC3(O)CCCCC3)ccc21	inactive
COc1ccc(Cn2c(SCC#N)nc3ccc(N4CCOCC4)cc3c2=O)cc1	inactive
COc1ccc(NC(=O)c2cccnc2)cc1OCC(C)C	inactive
COc1cccc(-c2cnc3c(NC(C)=O)cc(-c4ccc(OC)c(OC)c4)cn23)c1	inactive
CC(C)Cn1cnc2c(SCc3ccccc3F)nc(N)nc21	inactive
CC1CN(c2nc(N(C)c3ccccc3)nc(N)c2[N+](=O)[O-])CC(C)O1 (stereo unspecified)	inactive
O=C(NCc1ccco1)c1cccc2c(-c3ccc(F)c(F)c3)coc12	inactive
CCOCCCn1c(=NC(=O)c2cccnc2)c(C(=O)OCC)cc2c(=O)n3ccccc3nc21	inactive
CCOC(=O)/C(C#N)=C/Nc1cc(OC)ccc1OC	inactive
O=C(NC1CCCCCC1)C(=O)NC1CC1	inactive
O=c1[nH]nc(-c2ccc(NCCO)c([N+](=O)[O-])c2)c2ccccc12	inactive
Nc1nc2sc3c(c2c(=O)s1)CCCC3	inactive
COc1ccc(-c2cc(=O)[nH]c(NCc3ccccc3)n2)cc1	inactive
COCc1cc(C)nc2sc(C(=O)OC(C)C)c(N)c12	inactive
N#Cc1c(NCCCO)nc(-c2ccccc2)c2c1CCCC2	inactive
COC(=O)c1ccc2c(=O)[nH]c(COC(=O)c3[nH]c(C)c(C(C)=O)c3C)nc2c1	inactive
CCN(CC)c1nc(OC)nc(-n2nnc(C(C)=O)c2C)n1	inactive

Compound	Potency
Oc1ccccc1/C=N/N1CCN(c2ccccn2)CC1	inactive
COc1ccc(-c2nn3c(COc4ccccc4)nnc3s2)cc1OC	inactive
O=C(Nc1ccccc1)OCc1cc(-c2ccccc2Cl)on1	inactive
COCCN(Cc1ccccc1)C(=O)c1cc(-c2ccc(OC)c(OC)c2)nc2ccccc12	inactive
COc1cc(-c2nc(Cc3ccccc3Cl)no2)cc(OC)c1OC	inactive
Clc1ccccc1Nc1nc(NCC2CC2)nc2ccsc12	inactive
c1coc(Cn2c(-c3ccco3)nc3ccccc32)c1	inactive
c1cc2c(cc1C1=Nn3c(nnc3C3CCCCC3)SC1)OCO2	inactive
COc1ccc(-c2cc(NC=O)c3ncc(-c4ccc(C(C)=O)cc4)n3c2)cc1OC	inactive
COc1cccc(C(C)(O)c2nc(-c3ccc(OC)c(OC)c3)cs2)c1 (stereo unspecified)	inactive
CCOC(=O)c1sc2nc(OCc3cccnc3)cc(C)c2c1N	inactive
COc1ccc(-c2csc(C(C)(NC(C)=O)c3ccccc3)n2)cc1 (stereo unspecified)	inactive
COc1ccc(CC(=O)OCC(=O)N2c3ccccc3CC2C)cc1OC (stereo unspecified)	inactive
CCOC(=O)n1c(=O)n(Cc2ccccc2Cl)c2ccccc21	inactive
COCCNc1nc(Nc2ccccc2Cl)c2sccc2n1	inactive
O=c1c2c3c(sc2nc(NCCO)n1Cc1ccco1)CCCCC3	inactive
COc1ccc(NC(C)=O)cc1S(=O)(=O)Nc1ccc2c(c1)OCCO2	inactive
O=C(OCc1csc(-c2ccccc2)n1)c1ccccc1O	inactive
C=CCOc1nc2c(c(=O)n(C)c(=O)n2C)n1Cc1ccccc1Cl	inactive
CCOc1ccc(C(C)=O)cc1COC(=O)CCc1cc(OC)c(OC)c(OC)c1	inactive
c1ccc(Cn2nnc3c(N4CCC5(CC4)OCCO5)ncnc32)cc1	inactive
CN(C)c1ccc(N=Nc2ccccc2C(=O)OCC(=O)Nc2ccccc2C(F)(F)F)cc1	inactive
CCOc1ccc(-c2nnc3n2N=C(c2ccc(OC)cc2)CS3)cc1	inactive
